# Activity calls are given as the source filed them. Calls come from the whole dose curve; as a rule, active = well fitted curve in the direction sought with a large enough effect; inconclusive = small, poorly fitted or top-dose-only effect, or another doubt; inactive = no such curve, though single readings can be large or run the other way.
# Molecular target: Hexokinase-4 (Homo sapiens) + Glucokinase regulatory protein (Homo sapiens) (UniProt P35557+Q14397)
# Experiment: qHTS assay for inhibitors of recombinant human GCK-GKRP interaction: HTRF assay (AID 743207)
# Conditions: recombinant GCK-GKRP HTRF binding, 60 min, with sorbitol-6-phosphate; series mostly up to 57.5 µM
# Text: Glucokinase (GCK) is a glucose sensor in hepatocytes and pancreatic beta-cells. Hepatic GCK is regulated by glucokinase regulatory protein (GKRP), which is predominantly localized to the liver. GKRP binds to GCK inhibiting its activity in the fasting state while in the presence of glucose the GKRP is displaced. There is an additional layer of regulation by fructose 1-phosphate and fructose 6-phosphate, which inhibit and enhance the GCK-GKRP interaction, respectively. GCK plays a role in glucose homeostasis and there is an interest in the development of strategies to activate GCK to lower blood glucose levels in type 2 diabetes. To date the majority of effort has focused on direct activation of GCK and the assays developed herein look to activate GCK by inhibiting its binding to GKRP. A compound that inhibits the interaction of GCK with GKRP could be important for the treatment of diabetes and can also be used as a tool compound to further elucidate GCK-GKRP biology. To that end, we have developed an HTS biochemical assay using HTRF technology for to interrogate the GCK-GKRP interaction. This assay was screened against a small compound library to look for modulators of activity.
# 3 uL of 5 nM GST-GCK and 5 nM FLAG-GKRP proteins with 2 uM S6P (columns 1-2, 4-48; Millipore, Billerica, MA) are dispensed into Greiner, white solid-bottom 1536-well assay plates; columns 3 receive buffer without GCK as a control for maximum inhibition. Buffer contains 2 mM MgCl2, 25 mM KCl, 25 mM Hepes, 1 mM DTT, 0.1% Tween 20 and 0.025% BSA and the pH was adjusted to 7.1. Compounds (23 nL) are then transferred via Kalypsys pin tool equipped with 1536-pin array (10 nL slotted pins, V&P Scientific, San Diego, CA). The library compounds are in columns 5-48 and columns 1-4 serve as controls with DMSO in columns 1 and 3 and 26 mM 1:1.5 fold serial of gluckokinase activator (GKA-EMD) in column 2 and 26 mM of the glucokinase activator (GKA-EMD) in column 4. Following addition of compound, 1 uL of detection antibodies (anti-Flag XL 665 and anti-GST K in reconstitution buffer from Cisbio, Bedford, MA; 0.7 ng/well and 0.0945 ng/well, respectively) is added, and the mixture is allowed to equilibrate for 60 minutes at room temperature. Data are normalized to DMSO-treated control columns with (maximum signal) and without (minimum signal) enzyme. Plates were read on an Envision plate reader (PerkinElmer, Shelton, CT, USA) with excitation at 320 nm and dual-wavelength detection at the Fret donor wavelength (615 nm) and the FRET acceptor wavelength (665 nm).
# Chain of Hexokinase-4 (Homo sapiens) + Glucokinase regulatory protein (Homo sapiens) (P35557 whole entry, looked up): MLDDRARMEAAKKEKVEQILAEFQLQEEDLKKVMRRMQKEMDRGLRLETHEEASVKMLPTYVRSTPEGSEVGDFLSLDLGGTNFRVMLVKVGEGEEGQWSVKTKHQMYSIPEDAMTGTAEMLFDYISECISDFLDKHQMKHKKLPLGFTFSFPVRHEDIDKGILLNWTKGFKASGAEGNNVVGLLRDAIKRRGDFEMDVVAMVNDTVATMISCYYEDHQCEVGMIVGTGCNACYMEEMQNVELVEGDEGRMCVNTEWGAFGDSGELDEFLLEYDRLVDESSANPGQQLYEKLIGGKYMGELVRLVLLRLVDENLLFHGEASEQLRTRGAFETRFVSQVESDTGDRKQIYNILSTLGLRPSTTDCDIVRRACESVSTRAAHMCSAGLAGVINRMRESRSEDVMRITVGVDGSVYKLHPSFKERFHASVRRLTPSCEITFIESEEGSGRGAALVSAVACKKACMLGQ
# Chain of Hexokinase-4 (Homo sapiens) + Glucokinase regulatory protein (Homo sapiens) (Q14397 whole entry, looked up): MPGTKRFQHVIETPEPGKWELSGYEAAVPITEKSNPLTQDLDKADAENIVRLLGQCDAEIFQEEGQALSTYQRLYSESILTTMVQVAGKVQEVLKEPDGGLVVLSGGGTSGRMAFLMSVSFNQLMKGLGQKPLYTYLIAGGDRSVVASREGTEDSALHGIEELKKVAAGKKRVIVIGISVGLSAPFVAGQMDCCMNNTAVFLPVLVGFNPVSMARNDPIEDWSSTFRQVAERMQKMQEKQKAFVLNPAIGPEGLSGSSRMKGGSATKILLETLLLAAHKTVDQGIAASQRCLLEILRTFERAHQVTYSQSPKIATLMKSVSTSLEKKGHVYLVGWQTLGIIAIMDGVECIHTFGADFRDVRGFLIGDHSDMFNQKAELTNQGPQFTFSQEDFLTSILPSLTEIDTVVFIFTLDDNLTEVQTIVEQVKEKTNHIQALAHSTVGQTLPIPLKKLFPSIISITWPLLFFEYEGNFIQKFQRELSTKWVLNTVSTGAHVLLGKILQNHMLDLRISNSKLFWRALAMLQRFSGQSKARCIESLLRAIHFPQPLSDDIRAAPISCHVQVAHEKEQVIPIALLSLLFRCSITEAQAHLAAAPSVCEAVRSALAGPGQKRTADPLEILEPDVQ
row,Structure (SMILES),outcome
1,CCCCCN(C)CCC(O)(P(=O)(O)O)P(=O)(O)O,inactive
2,O=c1c(-c2ccc(O)cc2)coc2cc(O)ccc12,inactive
3,CCCCC1C(=O)N(c2ccccc2)N(c2ccccc2)C1=O,inactive
4,O=C1NC(=O)C(c2ccccc2)(c2ccccc2)N1,inactive
5,CCN(CC)CCOC(=O)c1ccc(N)cc1,inactive
6,O=c1cc(-c2ccc(O)cc2)oc2cc(O)cc(O)c12,inactive
7,CC/C(=C(\c1ccccc1)c1ccc(OCCN(C)C)cc1)c1ccccc1,inactive
8,COc1cccc(-c2cc(=O)c3ccccc3o2)c1N,inactive
9,CC(C)OC(=O)C(C)(C)Oc1ccc(C(=O)c2ccc(Cl)cc2)cc1,inactive
10,NC(N)=Nc1nc(CSCC/C(N)=N/S(N)(=O)=O)cs1,inactive
11,CCN(CC)C(=O)c1ccc(O)c(OC)c1,inactive
12,O=C1NCC2(CCN(CCc3ccccc3)CC2)O1,inactive
13,CC1=C(/C=C/C(C)=C/C=C/C(C)=C/C(=O)Nc2ccc(O)cc2)C(C)(C)CCC1,inactive
14,NCCS,inactive
15,CN(C)CCC(c1ccccc1)c1ccccn1 (centres undefined),inactive
16,CCN1CCC[C@H]1CNC(=O)c1cc(S(N)(=O)=O)ccc1OC,inactive
17,Clc1ccc(Cn2c(CN3CCCC3)nc3ccccc32)cc1,inactive
18,CCN(CC)CCNC(=O)c1ccc(N)cc1,inactive
19,COc1ccc(Cc2nccc3cc(OC)c(OC)cc23)cc1OC,inactive
20,CC(=O)N[C@@H](CS)C(=O)O,inactive
21,CC(=O)O[C@]1(C(C)=O)CC[C@H]2[C@@H]3C=C(Cl)C4=CC(=O)[C@@H]5C[C@@H]5[C@]4(C)[C@H]3CC[C@@]21C,inactive
22,CC(=O)c1ccc(S(=O)(=O)NC(=O)NC2CCCCC2)cc1,inactive
23,COc1ccccc1N1CCN(CCCNc2cc(=O)n(C)c(=O)n2C)CC1,inactive
24,O=C(NCCN1CCOCC1)c1ccc(Cl)cc1,inactive
25,CC(=O)CCCCn1c(=O)c2c(ncn2C)n(C)c1=O,inactive
26,COC(=O)[C@@H]1[C@H]2C[C@H]3c4[nH]c5ccccc5c4CCN3C[C@@H]2CC[C@@H]1O,inactive
27,CCCNC(=O)NS(=O)(=O)c1ccc(Cl)cc1,inactive
28,C[N+](C)(C)CCCCCC[N+](C)(C)C,inactive
29,Cc1cccc(C)c1OCC(C)N (centres undefined),inactive
